Values joined by “and” are separate entries in the source; they are usually repeats but may differ in a detail not shown here. Equal entries are not always repeated. Inconclusive results are not listed. Active and inactive are the calls of the source.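 The calls were made as follows, unless noted: active = compounds killing one labelled cell type while sparing the other, by normalised counts and ratio limits, not self-fluorescent; inactive = the rest.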
What was measured:
[1] = differential killing of epithelial or mesenchymal cells, primary screen, imaging, PC-3E GFP, TEM4-18 mCherry, co-culture (AID 1345086); conditions: imaging cell counts, at 1 µM; for red/green cell ratio (normalised): actives lie on both sides, counts scaled to control wells, 1 = unselective;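 as to all read-outs here: cells exposed to compound for 72 h before imaging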;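 as to red/green cell ratio (normalised): normalised mesenchymal count divided by normalised epithelial count so high means epithelial killing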
[2] = growth inhibition of DIPG glioma cells, dose response, cell-based, SU-DIPG-XIII, MIPE4.0, CellTiter-Glo, qHTS (AID 1347061; cut-off not given, nearly all actives have AC50 up to about 37 µM;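 also: cells exposed to compound for 48 hours before readout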); conditions: SU-DIPG-XIII viability, CellTiter-Glo ATP luminescence
[3] = growth inhibition of DIPG glioma cells, dose response, cell-based, SU-DIPG-IV, MIPE4.0, CellTiter-Glo, qHTS (AID 1347063; cut-off not given, nearly all actives have AC50 up to about 30 µM;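 also: compound exposure lasted 48 hours before the viability readout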); conditions: SU-DIPG-IV viability, CellTiter-Glo ATP luminescence
[4] = SU-DIPG-VI glioma cell viability, MIPE4.0 library, CellTiter-Glo luminescence, qHTS (AID 1347066; cut-off not given, nearly all actives have AC50 up to about 30 µM;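 also: cells exposed to compound for 48 hours before readout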); conditions: CellTiter-Glo ATP luminescence
[5] = SU-DIPG-XXV glioma cell viability, MIPE5.0 library, qHTS (AID 1347068; cut-off not given, nearly all actives have IC50 up to about 30 µM)
[6] = sensitizers of A549 cells to miR-34 induction, primary screen, imaging, A549 dox-inducible miR-34, nuclei and caspase counts (AID 1347080;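 active = compounds whose cell count with miR-34 switched on is under 0.7 times the count with it off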); conditions: A549 miR-34 inducible, Hoechst nuclei count, 48 h
[7] = measured here: epithelial PC-3E GFP cell survival
[8] = measured here: mesenchymal TEM4-18 mCherry cell survival
[9] = stronger effect = lower value, cell number ratio, induced over uninduced
[10] = measured here: relative caspase fold change +Dox/-Dox
[11] = measured here: total cells with miR-34 induction, stronger effect = lower value
[12] = measured here: total cells without miR-34 induction

Compound | red/green cell ratio (normalised) [1] | normalised cell number [1, 7] | normalised cell number [1, 8] | outcome [2] | outcome [3] | outcome [4] | outcome [5] | fold change [6, 9] | fold change [6, 10] | cell count [6, 11] | cell count [6, 12]
Oc1cc2c(cc1O)C1c3ccc(O)c(O)c3OCC1(O)C2 (centres undefined) | 1.05 (inactive) | 1.12 | 1.18 | inactive | inactive | inactive | inactive | – | – | – | –
O=c1[nH]c(=O)n([C@H]2C[C@H](O)C(CO)O2)cc1I (some centres undefined) | 0.98 (inactive) | 1.09 | 1.07 | – | – | – | – | 1.01 (inactive) | 0.724 | 7950 | 7880
CC(=O)c1ccc2c(c1)Sc1ccccc1N2CCCN1CCN(CCO)CC1 | 1.02 (inactive) | 1.21 | 1.23 | – | – | – | – | 0.952 (inactive) | 0.758 | 8860 | 9300
NCCCC(N)C(=O)O (centres undefined) | 1.03 (inactive) | 0.99 | 1.02 | – | – | – | – | 0.906 (inactive) | 0.95 | 8560 | 9450
O=C1SCN(Cc2ccccc2)CN1Cc1ccccc1 | 0.9 (inactive) | 0.96 | 0.86 | – | – | – | – | 0.983 (inactive) | 0.637 | 8570 | 8710
Nc1nc(NC2CC2)c2ncn(C3C=C[C@@H](CO)C3)c2n1 (some centres undefined) | 1.14 (inactive) | 1.1 | 1.26 | – | – | – | – | 0.995 (inactive) | 0.706 | 8880 | 8920
C[C@@H]1CC2C3CCC4=CC(=O)C=C[C@]4(C)[C@@]3(F)[C@@H](O)C[C@]2(C)[C@H]1C(=O)CO (some centres undefined) | 1.08 (inactive) | 1.08 | 1.16 | – | – | – | – | 0.893 (inactive) and 0.821 (inactive) | 0.943 and 1.01 | 6390 and 5470 | 7160 and 6670
Cc1cc(=O)c(C(=O)N[C@@H](C(=O)N[C@@H]2C(=O)N3C(C(=O)O)=C(CSc4nnnn4C)CSC23)c2ccc(O)cc2)c[nH]1 (some centres undefined) | 0.9 (inactive) | 1.24 | 1.12 | – | – | – | – | 0.93 (inactive) | 0.887 | 8940 | 9610
N[C@@H](CO)c1ccccc1 | 0.91 (inactive) | 0.97 | 0.88 | – | – | – | – | 0.995 (inactive) | 0.434 | 5440 | 5460
Cc1oc(=O)oc1CN1CCN(c2cc3c(cc2F)c(=O)c(C(=O)O)c2n3C(C)C2)CC1 (centres undefined) | 0.94 (inactive) | 0.97 | 0.91 | – | – | – | – | 0.994 (inactive) | 0.87 | 9060 | 9120
C[C@]12C=CC(=O)C=C1CCC1C2[C@@H](O)C[C@@]2(C)C1CC[C@]2(O)C(=O)COP(=O)(O)O (some centres undefined) | 1.33 (inactive) | 0.86 | 1.15 | – | – | – | – | 0.855 (inactive) | 1.09 | 6110 | 7150
CC(=O)OC1CC2CCC1(C)C2(C)C (centres undefined) | 1.03 (inactive) | 0.91 | 0.94 | – | – | – | – | 0.913 (inactive) | 0.766 | 8690 | 9520
C[C@]1(Cn2ccnn2)C(C(=O)O)N2C(=O)CC2S1(=O)=O (some centres undefined) | 0.89 (inactive) | 1.34 | 1.19 | – | – | – | – | 0.905 (inactive) | 0.742 | 8100 | 8960
Cc1cc2nc3c(=O)[nH]c(=O)nc-3n(C[C@@H](O)[C@@H](O)[C@@H](O)COP(=O)(O)O)c2cc1C | 1.01 (inactive) | 1.03 | 1.04 | – | – | – | – | 0.895 (inactive) | 1.15 | 8530 | 9530
C=C1CC2C3C=C(C)C4=CC(=O)CC[C@]4(C)C3CC[C@]2(C)[C@@]1(OC(C)=O)C(C)=O (some centres undefined) | 1.26 (inactive) | 0.99 | 1.24 | – | – | – | – | 0.949 (inactive) | 1.45 | 4400 | 4640
CC12CCC3c4ccc(O)cc4CCC3C1C[C@H](O)[C@@H]2O (some centres undefined) | 0.97 (inactive) | 0.91 | 0.89 | – | – | – | – | 0.999 (inactive) | 0.736 | 8330 | 8350
CCC(CC)O[C@@H]1C=C(C(=O)OC)C[C@H](N)[C@H]1NC(C)=O | 0.99 (inactive) | 1.01 | 1 | – | – | – | – | 0.882 (inactive) | 1.08 | 8740 | 9910

Reference: PubChem BioAssay
